Hits are enriched below; roughly 7.6% of the tested compounds scored in any of these assays.
SW480 rereplic = induces DNA re-replication in SW480 colon adenocarcinoma cells; SW480 DNA re-replication, Hoechst DNA content imaging, 48 h; 340,000 compounds, 1.8% hits; Potency, µM (titrated, usually from 46.1 µM), hits mostly activators; note: nearly all actives have a fitted effect of over 55% in size
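Per well, 250 cells were exposed to pinned compound for 48 hr. Nuclear DNA was visualised with Hoechst (40 min, 37 C) and total object intensity recorded by fluorescence scanning.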
KB-V1 MDR tox = KB-V1 MDR subline cytotoxicity; KB-V1 MDR cells viability, CellTiter-Glo, 72 h; AID 1347076; Potency, µM (top dose mostly 46.1 µM), usual class: cytotoxic; 400,000 compounds, 3.4% hits; note: nearly all actives have a fitted effect of over 60% in size
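Following 72 h at 37 degrees C with compound, KB-V1 cell viability was read by CellTiter-Glo luminescence, medium being phenol-red-free DMEM plus 10% FBS; concentration-response parameters came from normalized, curve-fitted qHTS data.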
KB-3-1 tox = KB-3-1 parental cell cytotoxicity; 400,000 compounds, 1.4% hits; AID 1347075; Potency, µM (doses to about 46.1 µM), hits mostly cytotoxic; KB-3-1 viability, CellTiter-Glo ATP luminescence, 72 h; note: nearly all actives have a fitted effect of over 60% in size
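Parental KB-3-1 viability, qHTS format: 72 h compound exposure, 37 °C; CellTiter-Glo; media-only wells and DMSO plates as controls; concentration-effect fits on corrected data.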
KCNH2 3.1 block = KCNH2 3.1 (human) potassium channel inhibition. U2OS KCNH2 3.1, thallium flux FluxOr; hits give low values. 340,000 compounds, 0.95% hits. activity change, % (tested at about 1.8 µM);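 active = maximum activity change below -70%; inconclusive = maximum activity change from -70% to -50%; inactive = maximum activity change above -50%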;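 note: thallium influx rate constant from kinetic fluorescence after stimulation buffer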
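Thallium flux read-out: FluxOr dye with Red40 quencher in HBSS/HEPES, 45 min at RT. Rate constants from kinetic reads were normalized to positive and negative DMSO controls. Cells: U2OS virally expressing the 3.1 isoform.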
MCF10A rereplic = induces DNA re-replication in MCF 10a normal breast cells | AID 624296 | Potency, µM (titrated, usually from 46.1 µM), hits mostly activators | MCF 10A DNA re-replication, Hoechst nuclear intensity, 48 h | 350,000 compounds, 2.9% hits; note: nearly all actives have a fitted effect of over 50% in size
KCNH2 WT inh = inhibitors of human wildtype KCNH2 potassium channel | Q12809 | U2OS, BacMam KCNH2, thallium flux FluxOr; hits give low values | activity change, % at 1.84 µM | 340,000 compounds, 0.37% hits;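 active = maximum activity change below -70%; inconclusive = maximum activity change between -70% and -50%; inactive = maximum activity change above -50%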
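U2OS cells were transduced with wild-type KCNH2 virus (2.03 x 10^8 / mL) for 4 h at room temperature, then cultured overnight at 37 C. Thallium flux was read with FluxOr dye. Rate constants were normalized to DMSO controls.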
A number is an active result; 0 = inactive; ? = inconclusive; - = no result given; [ ] = another dose, or the depositor's remark. Unless noted, calls come from the whole dose curve; as a rule, active = well fitted curve in the direction sought with a large enough effect; inconclusive = small, poorly fitted or top-dose-only effect, or another doubt; inactive = no such curve, though single readings can be large; an effect the other way counts as inactive or inconclusive.

SMILES	SW480 rereplic	KB-V1 MDR tox	KB-3-1 tox	KCNH2 3.1 block	MCF10A rereplic	KCNH2 WT inh
Cn1nnnc1Sc1ncnc2scc(-c3ccc(-c4ccccc4)cc3)c12	?	?	14.6µM	-	8.2µM	-
COc1ccc(C2CC(c3cccs3)=NN2C(=O)CSc2nncn2C)cc1OC (configuration not stated)	0	?	0	0	4.6µM	0
CC(=O)NCCC(=O)Nc1cc(S(=O)(=O)N2CCOCC2)ccc1Oc1ccccc1	0	0	0	0	0	-74
CC(C)CNS(=O)(=O)c1ccc(S(=O)(=O)N2CCC3(CC2)OCCO3)cc1	0.184µM	14.6µM	0	0	0	0
CCc1c(C)sc(NC(=O)c2cc(CC(C)C)on2)c1C#N	0	0	0	0	0	0
O=C(N/N=C/c1ccc([N+](=O)[O-])o1)c1cc(-c2cccc(Br)c2)nc2ccccc12	0[9.22 µM]	?	?	0	0	0
CSc1nc2c(cnn2-c2ccc(C)c(C)c2)c(=O)[nH]1	0	?	1.6µM	0	0	0
Cc1cc2c(cc1S(=O)(=O)N1CCCC1)n(C)c(=O)c(=O)n2C	0	0	0	0	0	0
COc1cc(NC(=O)c2ccc(-c3c(C)noc3C)c3ccoc23)cc(OC)c1OC	-	5.8µM	?	-	-	-
CC1(C)CC2(CC(c3cccs3)c3cc(Cl)c(O)cc3O2)NC(=S)N1 (configuration not stated)	0	0	0	0	?	0
O=C(Nc1cc(Cl)ccc1Cl)N1CCN(C(=O)Nc2cc(Cl)ccc2Cl)CC1	0	15µM	0	0	0	0
CCOC(=O)CN1C(=O)/C(=C/c2c(F)cccc2Cl)Oc2ccccc21	?	0	?	0	21µM	0
Cc1noc(-c2ccc(Cl)cc2)c1C(=O)O/N=C(\N)c1ccc(C(C)(C)C)cc1	0	18.4µM	?	0	?	0
O=C(N[C@@H]1C/C=C\C[C@H](CC(=O)N(CCO)Cc2ccccc2)C(=O)N[C@@H](Cc2ccccc2)COC1=O)OCC1c2ccccc2-c2ccccc21	?	0	?	0	13µM	0
COc1cccc(C2c3c(C)nn(-c4ccc([N+](=O)[O-])cc4)c3N=C3C(=O)Nc4ccccc4N32)c1 (configuration not stated)	0	0	0	0	?	?
COc1cccc(/C=N/NC(=O)c2[nH]nc3c2CCc2ccccc2-3)c1	?	?	10µM	0	?	0
Cc1onc(-c2ccccc2Cl)c1C(=O)N1CCC(Cc2ccccc2)CC1	0	0	?	0	?	0
Cc1cc(Cl)ccc1OCC(O)CNCCc1ccc(S(N)(=O)=O)cc1 (configuration not stated)	?	0	0	-98	?	?
Cc1nc(Sc2ccc(Cl)cc2)c(C#N)c(C)c1[N+](=O)[O-]	?	?	0	0	18.4µM	0
CCOC(=O)Cc1c(C)nc2c(-c3ccccc3)cnn2c1C	?	0	0	0	1.3µM	0
CCOC(=O)CSc1nc2c(c(=O)[nH]1)C(C)(CC)Cc1ccccc1-2 (configuration not stated)	?	?	?	0	?	0
CC(=O)NC(C)(CC(=O)c1ccccc1)c1ccccc1 (configuration not stated)	0	0	0	0	0	0
COc1ccc(CN(C(=O)c2ccco2)c2ccc(Br)cc2)cc1OC	0	?	0	0	0	0
O=C(COC(=O)c1ccc(Cl)c(S(=O)(=O)N2CCN(c3ccc(F)cc3)CC2)c1)Nc1cccc(Cl)c1	0	0	0	-82	?	0
Cc1ccnc2ncccc12	-	0	0	-	-	-
CCN(CC)CCCCN1c2ccccc2Sc2ccccc21	18µM	?	?	-73	26µM	0
CCc1c(C)nc2ncnn2c1NCCc1ccccc1	0	?	0	0	0	0
COc1ccc(CNC(=O)C(=O)NCC2CCCN2S(=O)(=O)c2cccs2)cc1 (configuration not stated)	0	?	0	0	0	0
Cc1ccc(NC(=O)CN(C)C(=O)C(Sc2ccccc2)c2ccccc2)cc1 (configuration not stated)	0	?	?	0	0	0

Compound activity (PubChem)
